Screening data: PubChem BioAssay, National Center for Advancing Translational Sciences (NCATS)
KinaseGlo FLuc = blocks Kinase-Glo luciferase, a counter-screen artifact; Potency, µM (series often up to 38.3 µM), inactives show top-dose activity change, negative = inhibition, usual class: inhibitors; Kinase-Glo luciferase, ATP luminescence, 8 min; actives 0.28% (n = 200,000); further: on the % scale 0 is the no-effect control and ±100 the full control effect; nearly all actives have a fitted effect of over 60% in size
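Light output from Kinase-Glo luciferase with luciferin and 10 uM ATP in 50 mM imidazole pH 7.2, KCl, MgCl2, Tween 20, BSA; compound pin-delivered, 8-min ambient incubation, then luminescence read.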
NPC1 promoter act = NPC1 promoter activation. Huh7 NPC1 promoter luciferase reporter, 24 h. Potency, µM (series often up to 9.22 µM), inactives show top-dose activation, most hits filed as activators. actives 2.4% (n = 320,000). AID 485313; further: % of control where 0% means no effect; nearly all actives have a fitted effect of over 60% in size
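Stably transfected Huh7 (NPC1 promoter→luciferase), 1500 cells/well in Opti-MEM + 10% FBS, 2 h settle, then compound 24 h at 37 °C. Luminescence after 10 min with Amplite reagent.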
ELG1 genotoxic = induces genotoxicity in HEK293T cells with luciferase-tagged ELG1; HEK293T ELG1-luciferase reporter, luminescence, 16 h; Potency, µM (doses to about 46 µM), without a hit: at the top dose activity change, positive = activation, hits mostly activators; actives 1.3% (n = 330,000); further: % of control where 0% means no effect; nearly all actives have a fitted effect of over 60% in size
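Quantitative HTS format in 1536-well plates. HEK293T ELG1-luciferase reporter cells receive test compound and are incubated 16 hr at 37 °C, 5% CO2; ONE-Glo added, 30 min room temperature, then luminescence read.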
SMN2 splice up = SMN2 splice variant enhancement | HEK293 SMN2-luciferase splicing reporter, luminescence, 30-36 h | Potency, µM (highest dose often 46.1 µM), without a hit: top-dose activity change, positive = activation, most hits filed as activators | actives 2.8% (n = 210,000) | AID 1458; further: % of control where 0% means no effect; nearly all actives have a fitted effect of over 55% in size
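HEK293 cells carry an SMN2 minigene-luciferase reporter in which exon 7 inclusion puts luciferase in frame. Cells were seeded at 2000 cells/well, attached for 10-12 hours, then exposed to compounds for 30-36 hours at 37C before ONE-Glo luminescence.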
FLuc counter = inhibits or activates purified firefly luciferase, miR-21 counter-screen | purified FLuc, Km substrates, luminescence inhibition | Potency, µM (highest dose often 57.5 µM), without a hit: at the highest dose activity change, negative = inhibition, most hits filed as inhibitors | actives 6.9% (n = 360,000) | AID 588342;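 further: plate controls were vehicle for no effect and reference inhibitor for full effect; nearly all actives have a fitted effect of over 55% in size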
Target sequence (P08659 whole entry, looked up): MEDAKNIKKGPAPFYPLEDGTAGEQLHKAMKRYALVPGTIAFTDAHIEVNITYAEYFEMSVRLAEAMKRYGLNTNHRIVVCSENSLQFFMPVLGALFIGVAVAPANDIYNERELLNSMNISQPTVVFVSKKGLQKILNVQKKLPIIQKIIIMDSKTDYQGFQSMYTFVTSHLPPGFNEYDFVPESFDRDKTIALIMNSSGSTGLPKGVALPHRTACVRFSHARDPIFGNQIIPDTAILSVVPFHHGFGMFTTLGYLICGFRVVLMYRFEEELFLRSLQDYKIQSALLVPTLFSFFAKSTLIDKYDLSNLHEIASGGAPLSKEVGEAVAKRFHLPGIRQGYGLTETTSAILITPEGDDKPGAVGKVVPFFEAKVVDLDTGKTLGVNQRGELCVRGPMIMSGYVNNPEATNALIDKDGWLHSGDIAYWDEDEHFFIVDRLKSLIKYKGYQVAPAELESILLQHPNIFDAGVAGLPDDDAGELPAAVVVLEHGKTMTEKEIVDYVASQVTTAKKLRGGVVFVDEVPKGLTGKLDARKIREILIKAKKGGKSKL
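Biochemical qHTS of compounds, final roughly 60 µM downward over six points, against 10 nM purified firefly luciferase using Km concentrations of substrates (10 uM D-luciferin, 10 uM ATP) in Tris acetate pH 7.5 buffer; luminescence output.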
Rab9 promoter act = activators of Rab9 promoter; Huh7 Rab9 promoter-luciferase reporter, luminescence, 24 h; Potency, µM (titrated, usually from 9.22 µM), without a hit: at the top dose activation, negative = inhibition, hits mostly activators; actives 2.8% (n = 320,000); AID 485297; further: % of control where 0% means no effect; nearly all actives have a fitted effect of over 60% in size
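Steps: seed 1500 Huh7 Rab9-luc cells per well, rest 2 h at 37 °C; add compound in DMSO; incubate 24 h; add luciferase reagent, 10 min ambient; read luminescence.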
The depositor's hits bear a star; ? = inconclusive; . = no result given; [ ] = dose if it differs, or a comment. Shown are actives, neighbours in structure and some others; about 7.5% of the full set was active somewhere. The call rests on the fitted dose curve; in most records, active means well fitted curve in the direction sought with a large enough effect; inconclusive means small, poorly fitted or top-dose-only effect, or another doubt; inactive means no such curve, though single readings can be large; an effect the other way counts as inactive or inconclusive. Potency means the concentration at half of the fitted maximal effect.

SMILES	KinaseGlo FLuc	NPC1 promoter act	ELG1 genotoxic	SMN2 splice up	FLuc counter	Rab9 promoter act
CCN(CC)C(=O)Cn1c(=O)n(-c2ccc(OC)cc2OC)c(=O)c2c(C)c(C(=O)N(CC)CC)sc21	.	.	.	.	2%	.
O=C1c2ccccc2CCCC12N=NCC2c1cccc2ccccc12 (stereo not drawn)	-2%	-5%	-6%	-29%	-1%	1%
CCC(=O)N1CCc2cc(S(=O)(=O)CCC(=O)Nc3ccc(OC(F)(F)F)cc3)ccc21	.	.	.	-25%	5%	.
CCSc1nnc(NC(=O)c2ccc(Br)s2)s1	7%	?	?	?	15µM*	?
CCOc1ccc(NC(=O)c2ccc(-c3csc(C)n3)cc2)cc1	.	0%	-12%	.	-3%	-5%
c1cnc2c(OCc3cn4cccnc4n3)cccc2c1	-7%	18%	?	9%	?	23%
Cc1ccc(CN2CCCn3nc(C(=O)NCc4ccc(OC(C)C)cc4)cc3C2=O)cc1	.	.	.	.	-15%	.
CCN(C(=O)c1cc2c(s1)-c1ccccc1OC2)c1cccc(C(F)(F)F)c1	.	.	.	-15%	0%	.
CCOc1ccccc1C(=O)Nc1cc2c(cc1N1CCOCC1)n(C)c(=O)n2C	.	.	.	7%	-5%	.
O=C(Nc1ccccc1F)c1ccc(-c2cccc([N+](=O)[O-])c2)o1	.	?	?	.	13µM*	?
O=C(O)c1cccc([N+](=O)[O-])c1	.	.	.	0%	.	.
O=C(Nc1cccc([N+](=O)[O-])c1)c1ccncc1	5%	-4%	5%	-10%	1%	-1%
NC(=S)N/N=C/c1ccc2cccc(OCc3ccccc3)c2n1	.	2%	-3%	.	-20%	5%
Cc1ccc(NC(=O)CSc2nnc3n2CCCCC3)cc1	1%	-3%	0%	2%	0%	5%
COc1ccc(O)c(C(=O)CC(=O)c2ccccc2C)c1	-1%	?	?	.	?	3.2µM*
Clc1ccc2nc3c4ccccc4cnn3c2c1	?	10%	8.2µM*	2.8µM*	1.9µM*	-3%[1.84 µM]
O=C1N=C(N2CCCCC2)S/C1=C\c1ccncc1	.	-4%	-6%	.	-9%	-6%
COc1ccc(N=C2S/C(=C\c3ccc(C)s3)C(=O)N2CC(C)C)cc1	-7%	-3%	-5%	0%	0%	0%
Cc1ccc(C(=O)NCCSC(C)(C)C)cc1	-7%	0.5µM*	1.8µM*	10µM*	?	0.56µM*
CC(C)c1ccc(/C=C/C(=O)N2CCOCC2)cc1	.	3.2µM*	?	.	9.5µM*	2.5µM*
C=CCn1c(CNC(=O)c2ccccc2F)nnc1SCc1nc2ccccc2c(=O)[nH]1	.	-6%	1%	.	2%	-3%
Cc1c(C)n(C)c2ccc(C(=O)NCCCN3CCCC3)cc12	.	-1%	6%	.	0%	-9%
O=C(CCSc1ccccc1)N1CCN(c2ccccc2)CC1	3%	2.8µM*	?	22µM*	19µM*	2.8µM*
FC(F)(F)c1cccc(N2CCc3cn[nH]c32)c1	-3%	10%	14%	-14%	24µM*	-1%
COc1ccc2nc(NC(=O)c3cnccn3)sc2c1	-16%	3.2µM*	?	4µM*	3µM*	2.2µM*
SMILES	KinaseGlo FLuc	NPC1 promoter act	ELG1 genotoxic	SMN2 splice up	FLuc counter	Rab9 promoter act
Cc1ccc(NC(=O)c2ccc(CSc3ccccn3)cc2)cc1	-3%	?	1%	-6%	?	?
CCOC(=O)C1(Cc2ccccc2)CCCN(C(=O)C=C(C)C)C1 (stereo not drawn)	.	?	?	.	17µM*	3.5µM*
COc1ccccc1CNC(=O)C(=O)NCC(c1cccnc1)N1CCN(c2ccc(F)cc2)CC1 (stereo not drawn)	.	.	.	.	-11%	.
O=C(CSc1nc(=O)[nH]c2c1CCCC2)Nc1ccccc1C(F)(F)F	.	.	.	.	-1%	.
C/C(=N\NC(=O)c1cc2c(s1)CCC(C)C2)c1ccc[nH]1 (stereo not drawn)	.	1.8µM*	?	.	0.76µM*	1.6µM*
COCC(C)NC(=O)c1cc2cccc([N+](=O)[O-])c2[nH]1 (stereo not drawn)	.	15%	-5%	.	-19%	18%
C=CCNC(=S)NNC(=O)COc1ccc2cc(Br)ccc2c1	1%	?	?	11µM*	-2%	3.2µM*
COc1ccc(C(=O)CC(=O)c2ccccc2O)cc1OC	-1%	11%	?	?	?	-4%[1.84 µM]
O=C(O)c1ccccc1C(=O)Nc1ccc(Br)c(C(F)(F)F)c1	.	-4%	1%	.	19µM*	0%
CCOc1ccc(N(CC(=O)Nc2ccc3c(c2)OCO3)S(=O)(=O)c2ccccc2)cc1	.	.	.	-21%	-7%	.
Cc1ccc(NC(=O)N(Cc2c[nH]c3ccccc23)C2CCCCCC2)cc1C	.	.	.	-13%	-8%	.
Cc1cc2nc(-c3ccc(=O)[nH]c3)n(C)c2cc1C	.	5%	10%	.	17µM*	12%
O=C(N/N=C/c1ccccn1)c1c[nH]c2ccccc12	.	2µM*	?	.	8.5µM*	2.8µM*
Cc1cc(C(=O)Nc2ccc3ccccc3c2)oc1C	.	0.63µM*	9.2µM*	.	2.1µM*	0.79µM*
O=C(COC(=O)/C=C/c1ccccc1)Nc1ccc(Cl)cn1	.	8%	-1%	.	0%	2%
Cc1[nH]c(C)c2c(=O)n(-c3ccccc3)ncc12	-3%	18%	21µM*	0%	?	?
CCOc1cc(C(=O)OCc2cc(=O)n3nc(C4CC4)sc3n2)cc(OCC)c1OCC	.	.	.	.	-7%	.
C1CCCNCC1	.	.	.	-3%	.	.
Oc1ccc(Br)cc1C=Nc1ccc(Cl)cc1	1%	2%	3%	-39%	?	-1%
COc1ccc(-n2nnnc2SCC(=O)NC(=O)Nc2ccc3c(c2)OCCO3)cc1	20%	19%	?	-16%	19µM*	27%
Cc1cc(C(=O)Nc2ccc3c(c2)OCO3)no1	.	0%	-19%	.	-5%	1%
CCOC(=O)c1ccc(NC(=O)c2ccco2)cc1	.	3.5µM*	?	.	11µM*	2.2µM*
